The text below walks through data of PubChem BioAssay (Tox21).

Each structure is given as a SMILES string. “And” between values parts separate entries of the source, which are not always exact repeats. Equal entries are not always repeated. Records with an inconclusive call do not appear. Some compounds were tested as several samples or in several runs, with calls that do not always agree. The source made the active and inactive calls. Unless noted, calls follow the shape of the dose curve; as a rule, active = well fitted curve in the direction sought with a large enough effect in the repeat runs; inconclusive = weak or mixed curves; inactive = no such curve, though single readings can be large; an effect the other way counts as inactive or inconclusive.

A short description of test [1]: qHTS assay to identify small molecule antagonists of the androgen receptor (AR) signaling pathway using the MDA cell line in the presence of 0.5 nM R1881 - cell viability counter screen (AID 1259242). Also: nearly all actives have a fitted effect of over 45% in size. Also: potency is read from the fitted curve at half-maximal effect. In outline:
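Live-cell protease fluorescence, CellTiter-Fluor, 30 min at 37C. Cells: MDA-kb2, 3,000/well, preincubated 5 hr. Compounds plus 0.5 nM R1881 final, 16 hr, 37C, 0% CO2.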
(Quantitative high-throughput screening tests each substance at several concentrations.)

The nature of test [2]: qHTS assay to identify small molecule phospholipidosis (PLD) inducers (AID 1259344; active = well fitted curve in the direction sought with a large enough effect; an effect the other way counts as inactive or inconclusive). In outline:
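Cells (HepG2, 900 per well) attach for 4 h, receive LipidTOX Red and compound together, incubate 24 h at 37 C, are fixed 30 min with paraformaldehyde/Hoechst, then imaged at one site per well.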

The nature of test [3]: qHTS assay to identify small molecule HDAC inhibitors (AID 1259364).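 Also: wild-type HCT-116 cells with endogenous class I/II HDAC activity; top concentration of the series differs between compounds; nearly all actives have a fitted effect of over 45% in size.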 A digest of the protocol: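 HCT-116 (wild type), 1,500 cells/well, overnight; compound 2 hr 37C 5% CO2; HDAC-Glo I/II reagent 30 min RT; luminescence readout.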
The nature of test [4]: qHTS assay to identify small molecule HDAC inhibitors - cell viability counter screen (AID 1259365). Also: series mostly up to about 92 µM; nearly all actives have a fitted effect of over 50% in size. In outline:
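Measured quantity is CellTiter-Glo luminescence from wild-type HCT-116 cells after compound incubation of 2hr at 37C, 5% CO2; reagent developed 30min at room temperature.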

Test [5] can be described thus: qHTS assay to identify small molecule agonists of the sonic hedgehog signaling (Shh) pathway - cell viability counter screen (AID 1259366). Also: nearly all actives have a fitted effect of over 50% in size. Also: potency is read from the fitted curve at half-maximal effect. In outline: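 In quantitative high-throughput format, 3T3 Gli1-Luc cells were exposed to compounds for 24hr and multiplexed for viability using CellTiter-Fluor, incubated 1hr at 37C before the fluorescence read.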
The nature of test [6]: qHTS assay to identify small molecule antagonists of the sonic hedgehog signaling (Shh) pathway - cell viability counter screen (AID 1259367). Also: nearly all actives have a fitted effect of over 55% in size. A digest of the protocol:
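Cytotoxicity was assessed in parallel with Shh reporter activity by measuring live-cell protease fluorescence (CellTiter-Fluor) in NIH/3T3 cells stably carrying Gli1-Luc, treated with compound under conditioned medium stimulation for 23 hr plus 1 hr reagent incubation.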

Test [7] is described as follows: qHTS assay to identify small molecule agonists of the sonic hedgehog signaling (Shh) pathway (AID 1259368; calls by dose curve;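 also: NIH/3T3-derived 3T3Gli1-Luc cells carrying a stable Gli1-driven firefly luciferase reporter; series mostly up to about 92 µM; nearly all actives have a fitted effect of over 15% in size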). A digest of the protocol: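 Read-out: firefly luciferase luminescence from a Gli1 response element reporter stably integrated in NIH/3T3-derived 3T3Gli1-Luc cells, measured 30 min at room temperature after reagent addition. Compound exposure lasted 24 hr at 37 C, 5% CO2.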

The nature of test [8]: qHTS assay to identify small molecule antagonists of the sonic hedgehog signaling (Shh) pathway (AID 1259369; calls by dose curve; also: nearly all actives have a fitted effect of over 45% in size). In outline: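 Luminescence readout: firefly Luc under Gli1 response element in 3T3Gli1-Luc cells (NIH/3T3 clone). Antagonist mode, stimulation by conditioned medium; compound exposure 24hr at 37 C, 5% CO2.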
Test [9] is described as follows: qHTS assay to identify small molecule agonists of the androgen receptor (AR) signaling pathway in the presence of an antagonist - cell viability counter screen (AID 1259379). Also: nearly all actives have a fitted effect of over 25% in size. Also: potency is read from the fitted curve at half-maximal effect. In outline:
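Viability counter screen: CellTiter-Fluor fluorescence, measured in the same wells as the luciferase read-out. MDA-kb2 cells, 3,000/well, with nilutamide at 3.0uM final and compounds at 15 concentrations, 16 hr at 37C, 0% CO2.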

A short description of test [10]: qHTS assay to identify small molecule agonists of the estrogen receptor beta (ER-beta) signaling pathway - cell viability counter screen (AID 1259380). Also: nearly all actives have a fitted effect of over 30% in size. Also: potency is read from the fitted curve at half-maximal effect. A digest of the protocol:
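Luminescence read-out (CellTiter-Glo, 30 min, room temp) taken in the same wells as the beta-lactamase reporter assay; ER-beta-UAS-bla HEK293T cells exposed to DMSO-dissolved compounds for 16 hr at 37C in 2% charcoal-stripped FBS medium.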

Test [11] in a line: qHTS assay to identify small molecule antagonists of the estrogen receptor beta (ER-beta) signaling pathway - cell viability counter screen (AID 1259382). Also: nearly all actives have a fitted effect of over 55% in size. Also: potency is read from the fitted curve at half-maximal effect. A digest of the protocol: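 Luminescent ATP read-out (CellTiter-Glo, 30 min, RT) taken in the same wells as the bla reporter assay. HEK293T ER-beta-UAS-bla cells in 2% charcoal-stripped FBS were exposed to compounds with 1nM E2 for 16 hr at 37C.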

The nature of test [12]: qHTS assay to identify small molecule agonists or antagonists of the thyroid stimulating hormone receptor (TSHR) signaling pathway - wild type cell line counter screen (AID 1259384; calls by dose curve). A digest of the protocol: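 Wild-type HEK293 cells were plated 18 h at 37 C/5% CO2, pin-dosed with compound plus Ro20-1724 medium, held 30 min at room temperature, then given cAMP-d2 and anti-cAMP-cryptate; fluorescence was read after 1 h. Fifteen concentrations, triplicate.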

Test [13] concerns the target Thyrotropin receptor (Homo sapiens) (UniProt P16473). Briefly: qHTS assay to identify small molecule antagonists of the thyroid stimulating hormone receptor (TSHR) signaling pathway (AID 1259385; calls by dose curve; also: nearly all actives have a fitted effect of over 20% in size; also: potency is read from the fitted curve at half-maximal effect). A digest of the protocol:
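TSHR-HEK293 cells were plated and held 18 h at 37C/5% CO2, then given compound plus Ro20-1724 and stimulated with TSH at 1.5 ng/mL final. After 30 min at room temperature, cAMP was detected with cAMP-d2/anti-cAMP-cryptate (1 h) by fluorescence.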

A short description of test [14]: qHTS assay to identify small molecule agonists of the estrogen receptor alpha (ER-alpha) signaling pathway in the presence of an antagonist - cell viability counter screen (AID 1259386).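 Also: cells exposed to compounds for 22 h at 37 °C before the viability read; nearly all actives have a fitted effect of over 30% in size.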 Also: potency is read from the fitted curve at half-maximal effect. In outline:
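Read-out: CellTiter-Fluor fluorescence after 1hr reagent incubation, measured in the same wells as the luciferase readout. VM7Luc4E2 cells were exposed to 15 compound concentrations with 10.0nM ICI-182,780 for 22hr at 37C.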

Test [15] has as its target Estrogen receptor (Homo sapiens) (UniProt P03372). Briefly: qHTS assay to identify small molecule antagonists of the estrogen receptor alpha (ER-alpha) signaling pathway using the BG1 cell line in the presence of 0.1 nM 17-beta-estradiol (AID 1259244). Also: nearly all actives have a fitted effect of over 50% in size. A digest of the protocol: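 Luminescence after ONE-Glo (30 min, room temperature) measured ERE-luciferase activity in VM7Luc4E2 cells treated 22 h with compound and 0.1 nM final 17beta-estradiol as stimulator.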

Test [16] addresses Estrogen receptor beta (Homo sapiens) (UniProt Q92731). Briefly: qHTS assay to identify small molecule agonists of the estrogen receptor beta (ER-beta) signaling pathway (AID 1259377; active = well fitted activation curve with a large enough effect in the signal ratio in the repeat runs, not every such curve was filed as active; the % refers to the signal ratio; also: potency is read from the fitted curve at half-maximal effect). In outline:
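Reporter cells (HEK293T, ER-beta-UAS-bla) receive compounds or DMSO after a 6 hr pre-incubation. They then incubate 16 hr at 37C/5% CO2, and fluorescence from LiveBLAzer B/G substrate is measured after 2 hours at room temperature.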

Test [17] has the same target. Briefly: qHTS assay to identify small molecule antagonists of the estrogen receptor beta (ER-beta) signaling pathway (AID 1259378; active = well fitted inhibition curve with a large enough effect in the signal ratio in the repeat runs, not every such curve was filed as active; the % refers to the signal ratio; also: potency is read from the fitted curve at half-maximal effect). A digest of the protocol:
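ER-beta-UAS-bla HEK293T (GripTite) cells in 2% charcoal-stripped FBS medium were preincubated 6 hr at 37C, dosed with compound, then stimulated with 1 nM E2 (final) for 16 hr; beta-lactamase reporter read by B/G FRET fluorescence after 2 hr substrate loading.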

Test [18] concerns the target Estrogen receptor (Homo sapiens) (UniProt P03372). Briefly: qHTS assay to identify small molecule agonists of the estrogen receptor alpha (ER-alpha) signaling pathway in the presence of an antagonist (AID 1259383; calls by dose curve; also: nearly all actives have a fitted effect of over 15% in size; also: potency is read from the fitted curve at half-maximal effect; as to activation: top concentration of the series differs between compounds). A digest of the protocol:
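Luciferase luminescence (ONE-Glo, 30min at room temperature) measured in VM7Luc4E2 cells after 22hr compound exposure at 15 concentrations, with 10.0nM ICI-182,780 final present; cells express endogenous ER-alpha and carry four EREs upstream of luciferase.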

Test [19] addresses Androgen receptor (Homo sapiens) (UniProt P10275). The test is described as follows: qHTS assay to identify small molecule agonists of the androgen receptor (AR) signaling pathway in the presence of an antagonist (AID 1259381; calls by dose curve; also: nearly all actives have a fitted effect of over 15% in size). In outline:
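Luciferase read-out (ONE-Glo, 30min room temperature) in MDA-kb2 MMTV-reporter cells; agonist mode run in presence of AR antagonist nilutamide, 3.0uM final. Compounds tested as 15-point series, 16hr exposure at 37C, 0% CO2.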

Estrogen receptor (Homo sapiens), sequence (P03372 whole entry, looked up): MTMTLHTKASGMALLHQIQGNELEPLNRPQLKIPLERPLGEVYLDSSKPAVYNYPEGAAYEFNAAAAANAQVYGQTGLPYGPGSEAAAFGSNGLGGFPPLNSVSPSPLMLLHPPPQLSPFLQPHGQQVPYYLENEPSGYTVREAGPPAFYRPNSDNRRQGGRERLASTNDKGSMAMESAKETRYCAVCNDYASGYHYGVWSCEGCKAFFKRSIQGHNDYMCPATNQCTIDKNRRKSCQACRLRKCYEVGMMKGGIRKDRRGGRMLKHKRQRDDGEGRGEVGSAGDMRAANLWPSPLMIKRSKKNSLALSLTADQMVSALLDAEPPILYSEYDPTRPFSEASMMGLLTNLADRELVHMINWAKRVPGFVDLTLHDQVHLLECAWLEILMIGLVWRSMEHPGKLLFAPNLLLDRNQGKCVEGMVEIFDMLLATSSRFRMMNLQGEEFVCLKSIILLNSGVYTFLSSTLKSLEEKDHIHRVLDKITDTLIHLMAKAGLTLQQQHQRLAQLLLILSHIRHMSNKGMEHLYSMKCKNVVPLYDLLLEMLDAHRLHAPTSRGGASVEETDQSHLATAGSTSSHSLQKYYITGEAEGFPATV
Thyrotropin receptor (Homo sapiens), sequence (P16473 whole entry, looked up): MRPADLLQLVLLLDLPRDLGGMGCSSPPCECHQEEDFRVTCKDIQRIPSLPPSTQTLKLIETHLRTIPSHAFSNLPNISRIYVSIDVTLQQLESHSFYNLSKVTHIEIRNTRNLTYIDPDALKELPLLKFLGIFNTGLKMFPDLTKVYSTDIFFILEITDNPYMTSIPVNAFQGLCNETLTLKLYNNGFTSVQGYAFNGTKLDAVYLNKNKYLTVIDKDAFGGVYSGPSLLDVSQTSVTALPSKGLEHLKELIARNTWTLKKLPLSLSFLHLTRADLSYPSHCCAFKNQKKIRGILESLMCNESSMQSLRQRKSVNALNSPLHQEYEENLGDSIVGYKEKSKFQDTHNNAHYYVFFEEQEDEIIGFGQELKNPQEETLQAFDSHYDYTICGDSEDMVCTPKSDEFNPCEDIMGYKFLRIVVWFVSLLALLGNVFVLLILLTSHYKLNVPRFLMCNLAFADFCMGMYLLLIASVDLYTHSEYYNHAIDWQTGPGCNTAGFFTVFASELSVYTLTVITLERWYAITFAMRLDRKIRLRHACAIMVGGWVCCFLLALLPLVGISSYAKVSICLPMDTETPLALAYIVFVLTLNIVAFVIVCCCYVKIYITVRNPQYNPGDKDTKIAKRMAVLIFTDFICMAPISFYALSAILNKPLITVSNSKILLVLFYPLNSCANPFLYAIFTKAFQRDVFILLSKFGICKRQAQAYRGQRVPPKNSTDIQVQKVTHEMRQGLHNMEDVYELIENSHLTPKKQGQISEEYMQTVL
Estrogen receptor beta (Homo sapiens), sequence (Q92731 whole entry, looked up): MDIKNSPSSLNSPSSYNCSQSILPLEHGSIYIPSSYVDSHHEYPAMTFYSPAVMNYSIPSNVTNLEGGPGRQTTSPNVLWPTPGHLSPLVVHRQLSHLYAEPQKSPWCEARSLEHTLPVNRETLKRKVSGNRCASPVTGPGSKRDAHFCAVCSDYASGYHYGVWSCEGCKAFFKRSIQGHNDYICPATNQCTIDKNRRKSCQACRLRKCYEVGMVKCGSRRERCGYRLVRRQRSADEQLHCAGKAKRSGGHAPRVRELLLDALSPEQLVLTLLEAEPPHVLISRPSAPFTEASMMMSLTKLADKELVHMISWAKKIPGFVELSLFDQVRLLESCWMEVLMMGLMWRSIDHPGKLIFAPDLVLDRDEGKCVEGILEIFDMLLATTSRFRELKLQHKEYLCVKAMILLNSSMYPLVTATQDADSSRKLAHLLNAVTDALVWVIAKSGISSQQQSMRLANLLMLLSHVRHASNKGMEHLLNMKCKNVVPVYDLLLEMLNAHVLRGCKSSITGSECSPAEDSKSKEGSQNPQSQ
Androgen receptor (Homo sapiens), sequence (P10275 whole entry, looked up): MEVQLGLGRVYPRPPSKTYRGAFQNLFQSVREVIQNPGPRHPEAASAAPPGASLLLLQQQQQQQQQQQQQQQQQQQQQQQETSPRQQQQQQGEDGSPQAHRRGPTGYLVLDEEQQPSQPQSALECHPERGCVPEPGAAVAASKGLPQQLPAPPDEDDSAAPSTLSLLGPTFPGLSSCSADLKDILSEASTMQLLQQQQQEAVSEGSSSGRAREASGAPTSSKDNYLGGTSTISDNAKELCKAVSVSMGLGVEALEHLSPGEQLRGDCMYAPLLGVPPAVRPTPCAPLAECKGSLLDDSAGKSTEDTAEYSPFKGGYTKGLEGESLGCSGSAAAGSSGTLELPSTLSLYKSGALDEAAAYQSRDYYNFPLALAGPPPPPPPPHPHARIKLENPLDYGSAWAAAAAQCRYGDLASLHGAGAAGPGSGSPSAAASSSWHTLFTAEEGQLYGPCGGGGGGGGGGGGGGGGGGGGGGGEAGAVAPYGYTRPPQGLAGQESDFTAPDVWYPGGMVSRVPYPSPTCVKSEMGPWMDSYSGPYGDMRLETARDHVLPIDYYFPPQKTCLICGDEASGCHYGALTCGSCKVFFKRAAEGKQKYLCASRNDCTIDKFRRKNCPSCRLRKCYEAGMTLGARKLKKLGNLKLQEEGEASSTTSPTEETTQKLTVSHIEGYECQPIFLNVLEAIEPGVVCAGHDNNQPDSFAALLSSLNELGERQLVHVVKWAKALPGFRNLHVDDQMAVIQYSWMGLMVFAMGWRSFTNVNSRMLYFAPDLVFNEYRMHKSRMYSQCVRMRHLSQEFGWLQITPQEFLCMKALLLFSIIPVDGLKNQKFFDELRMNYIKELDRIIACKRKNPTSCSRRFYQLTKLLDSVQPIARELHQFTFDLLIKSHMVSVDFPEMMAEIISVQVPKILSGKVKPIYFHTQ

On to `O=C1NC(=O)C(c2ccccc2)(c2ccccc2)N1`, for which the Potency result in test [1], in [2], in test [3], in test [4], in test [5] and in test [6] was “inactive” each time. The Potency entry in test [8], in test [9], in test [10], in test [11], in test [12] and in test [13] was “inactive” in each case. Also, the Potency result in [14] is “inactive”. Also, the result in test [7] was inactive.

For `C[C@](N)(Cc1ccc(O)c(O)c1)C(=O)O`, the Potency result in [1], in [2], in test [3], in [4], in test [5] and in test [6] was “inactive” each time. Further, the Potency result in test [8], in test [9], in test [10] and in test [11] was “inactive” in each case. The result in [7] was inactive. The Potency entry in test [14] was “inactive and 54.3 µM (active)”.

For the compound `NC1CCCCC1`, the Potency result in test [1], in test [15], in test [3], in [4], in [5] and in test [6] was “inactive” throughout. In addition, the Potency result in test [8], in [17], in [9], in [10], in test [11] and in test [12] was “inactive” in each case. Also, the Potency result in [13] and in [14] was “inactive” each time. For the same compound, the call in [7] was inactive. For the same compound, the Potency is 2.75 µM (active) and inactive in test [16]; 1.09 µM (active) and inactive in [18].

As to `NC(CO)(CO)CO`, the Potency result in test [1], in [15], in test [2], in test [3], in test [5] and in test [6] was “inactive” each time. Besides, the Potency entry in test [8], in [9], in [10], in [11], in [18] and in test [12] was “inactive” throughout. The Potency entry in [13] and in test [14] was “inactive” each time. In test [7], the compound was called inactive.

`C1CCC(C(CC2CCCCN2)C2CCCCC2)CC1` (stereo not given): the Potency is 26.6 µM (active) in [1]; 13.3 µM (active) in [5]; 18.8 µM (active) in test [17]; 29.8 µM (active) in test [9]; 23.7 µM (active) in test [10]; 18.8 µM (active) in test [11]. Further, the Potency in test [13] is 33.5 µM (active). The Potency entry in test [2], in [3], in [4], in [16], in [19] and in [18] was “inactive” in each case. For the same compound, the Potency result in [12] and in test [14] was “inactive” throughout. The compound was called inactive in test [7].

With `CCCCNC(=O)NS(=O)(=O)c1ccc(C)cc1`, the Potency result in [1], in [2], in test [3], in test [4], in test [5] and in test [6] was “inactive” throughout. The Potency entry in [8], in [9], in test [10], in test [11] and in test [14] was “inactive” in each case. In addition, the compound was classed as inactive in [7].

Take `O=C1NS(=O)(=O)c2ccccc21`: the Potency entry in [1], in [2], in test [3], in test [4], in test [5] and in test [6] was “inactive” in each case. The Potency result in test [8], in test [9], in test [10], in [11], in test [12] and in [13] was “inactive” in each case. Also, the Potency result in test [14] is “inactive”. Besides, in test [7], the outcome was inactive.
